From PubChem BioAssay

What was measured:
[1] = system: Human papillomavirus type 1a protein E7 (residues 44-93); assay: small molecules binding HPV E7 44-93 – biochemical, small-molecule microarray, residues 44-93, 635 nm fluorescence, primary screen (AID 1108); conditions: fluorescence 635 nm, higher = more signal;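 further: E7 fragment applied at 1 µg/mL in TBST for 1 h at 4 C; score combines spot fluorescence with its signal to noise ratio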
[2] = hepatitis C replication reporter changes, two-sided – Huh7 cells, luciferase reporter, HCV replication inhibitor project, primary screen (AID 1109); conditions: Huh7 HCV replicon luciferase reporter, 48 h; higher = more signal;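 further: huh7 hepatoma cells harbouring a luciferase neomycin HCV replicon reporter; luciferase luminescence as measure of HCV replicon replication; test concentration not given here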
[3] = biological target: Left-right determination factor 2 (Homo sapiens) (UniProt O00292); assay: small molecules binding LEFTY2 protein – biochemical, small-molecule microarray, 635 nm fluorescence scan, primary screen (AID 1110); conditions: higher = more signal
Sequence of Left-right determination factor 2 (Homo sapiens) (O00292 whole entry, looked up): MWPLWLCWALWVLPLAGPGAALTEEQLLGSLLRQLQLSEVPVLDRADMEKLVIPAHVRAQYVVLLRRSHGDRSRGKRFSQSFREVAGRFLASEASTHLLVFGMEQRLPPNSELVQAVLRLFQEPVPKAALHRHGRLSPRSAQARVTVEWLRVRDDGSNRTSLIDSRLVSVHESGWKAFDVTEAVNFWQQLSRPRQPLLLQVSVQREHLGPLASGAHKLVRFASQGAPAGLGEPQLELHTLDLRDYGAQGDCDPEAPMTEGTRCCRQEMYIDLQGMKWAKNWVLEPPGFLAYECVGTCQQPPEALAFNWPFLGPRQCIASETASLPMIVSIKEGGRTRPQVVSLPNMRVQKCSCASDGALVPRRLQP

[4] = biological target: Calmodulin-1 (Homo sapiens) (UniProt P0DP23); assay: small molecules binding calmodulin-1 with EGTA – biochemical, small-molecule microarray, Cy5-labelled CALM1, profiling panel (AID 1111); conditions: Cy5-CALM1 binding fluorescence, higher = more signal;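 further: labelled calmodulin applied in Tris saline Tween buffer holding calcium plus EGTA and DTT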
[5] = biological target: Calmodulin-1 (Homo sapiens) (UniProt P0DP23); assay: small molecules binding Ca-loaded calmodulin-1 – biochemical, small-molecule microarray, Cy5-labelled CALM1, plus calcium, artefact control for SMM control-protein annotation, profiling panel (AID 1112); conditions: Cy5-CALM1 binding fluorescence, higher = more signal;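 further: score merges spot fluorescence with signal to noise from triplicate slides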
[6] = probe aWnt5a binding to arrayed compounds – biochemical, biotinylated probe, 635/667 nm fluorescence, primary screen (AID 1113); conditions: small-molecule microarray, higher = more signal;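 further: score merges 667 nm fluorescence intensity with signal-to-noise per printed feature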
[7] = probe aShh binding to arrayed compounds – biochemical, biotinylated probe, 635/667 nm fluorescence, primary screen (AID 1114); conditions: small-molecule microarray, higher = more signal;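 further: probe is biotin-labelled aShh protein from a stem cell growth factor screen; measures binding of labelled protein to compounds printed on the slide; score merges feature fluorescence at 667 nm with signal-to-noise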
[8] = probe aNog binding to arrayed compounds – biochemical, biotinylated probe, 635/667 nm fluorescence, primary screen (AID 1115); conditions: small-molecule microarray, higher = more signal;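 further: probe is biotinylated aNog protein used at 0.15 µg/mL for 1 h at 4 C; z-score combines 667 nm fluorescence of each spot with its signal to noise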
[9] = biological target: Torsin-1A-interacting protein 1 (Homo sapiens) (UniProt Q5JTV8); assay: compound microarray binding of lysate hLAP1 – cell lysate, small-molecule microarray, COS7 lysate, 635/667 nm fluorescence, primary screen (AID 1116); conditions: 635 nm fluorescence, higher = more signal
Sequence of Torsin-1A-interacting protein 1 (Homo sapiens) (Q5JTV8 whole entry, looked up): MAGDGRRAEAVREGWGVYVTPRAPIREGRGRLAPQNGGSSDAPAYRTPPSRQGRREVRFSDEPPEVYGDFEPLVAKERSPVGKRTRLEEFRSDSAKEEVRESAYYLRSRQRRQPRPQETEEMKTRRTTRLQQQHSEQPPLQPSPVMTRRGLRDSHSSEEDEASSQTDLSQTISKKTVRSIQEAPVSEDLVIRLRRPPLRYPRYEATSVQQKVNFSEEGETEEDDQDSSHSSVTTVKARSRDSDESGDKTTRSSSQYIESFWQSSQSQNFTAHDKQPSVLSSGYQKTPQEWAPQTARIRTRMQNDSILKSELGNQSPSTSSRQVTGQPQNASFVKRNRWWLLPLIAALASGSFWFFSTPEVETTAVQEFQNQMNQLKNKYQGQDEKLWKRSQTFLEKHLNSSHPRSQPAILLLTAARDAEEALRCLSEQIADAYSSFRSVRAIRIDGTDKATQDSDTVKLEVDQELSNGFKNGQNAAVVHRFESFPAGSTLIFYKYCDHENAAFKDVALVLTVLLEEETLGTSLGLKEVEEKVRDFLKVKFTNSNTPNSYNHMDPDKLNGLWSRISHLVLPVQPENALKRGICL

[10] = biological target: Alpha-bungarotoxin (Bungarus multicinctus) (UniProt P60615); assay: compounds binding labelled alpha-BTX control protein – biochemical, small-molecule microarray, Alexa647 label, 635/667 nm fluorescence, artefact control for SMM control protein annotation, profiling panel (AID 1117); conditions: alpha-BTX-A647 binding fluorescence, higher = more signal
Sequence of Alpha-bungarotoxin (Bungarus multicinctus) (P60615 whole entry, looked up): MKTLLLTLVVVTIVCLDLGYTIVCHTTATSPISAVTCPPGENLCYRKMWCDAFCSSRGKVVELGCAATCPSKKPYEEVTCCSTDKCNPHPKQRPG

SMILES | composite z-score [1] | z-score [2] | composite z-score [3] | composite z-score [4] | composite z-score [5] | composite z-score [6] | composite z-score [7] | composite z-score [8] | composite z-score [9] | composite z-score [10]
COc1ccc(NN2C(C(O)c3ccc(OC)cc3)C=CC3C(=O)N(C4CCCCC4)C(=O)C32)cc1 (stereo not given) | 1.2 | -1.02 | 0.318 | 0.566 | -0.366 | 0.0357 | 0.191 | 0.571 | 0.53 | 1.08
CC(C)C(=C=CC[C@@H](O)c1ccccc1OCCO)C[C@@H](O)c1cc(Cl)cc(Cl)c1O | 1.48 | -3.27 | 0.744 | 0.341 | -0.538 | -0.0735 | -0.153 | 0.432 | -0.197 | 1.54
C[N+](C)(C)CCCCCCNC(=O)[C@H]1C[C@H]2C(=O)NCC(=O)N2[C@H]1c1cccc(OCCO)c1 | 0.626 | 0.643 | 1.5 | -0.748 | -0.95 | -0.096 | -0.311 | -0.231 | 0.509 | 0.355
O=C1c2ccccc2[C@](Cc2ccccc2I)(C(=O)O)[C@H](c2ccc(CO)cc2)N1Cc1ccccc1 | 1.17 | -0.837 | -1.04 | 1.34 | 0.83 | -0.0846 | -0.26 | -0.215 | 0.712 | 2.38
CC(C)C[C@@H]1NC(=O)[C@H]2C[C@@H](C(=O)NCCCCCNC(=O)CS)[C@@H](c3ccc(O)cc3)N2C1=O | 1.46 | -0.28 | 0.679 | 1.03 | -0.568 | 0.23 | 0.203 | -0.324 | 0.602 | 1.54
COC(=O)[C@@]1(Cc2ccc(OC)cc2)[C@H]2c3cc(C(=O)N(C)C)n(Cc4ccsc4Br)c3C[C@H]2CN1C(=O)c1ccccc1 | 0.835 | -0.235 | -0.318 | 1.01 | 0.511 | 0.281 | 0.696 | 1.61 | 2.24 | 0.177
COCCOC(=O)N1C(=O)[C@@]2(c3cc(C#CC4(O)CCCCCC4)ccc31)[C@H](c1ccc(OCCO)cc1)N1[C@H](c3ccccc3)[C@H](c3ccccc3)OC(=O)[C@H]1[C@@H]2C(N)=O | 0.448 | -2.2 | 0.547 | 1.04 | -0.111 | -0.0472 | 0.199 | 0.53 | 1.73 | 1.9
C=C(COC)/C(=C/C[C@H](OC(=O)c1ccncc1)c1ccc(OCCO)cc1)c1cc(C(=O)OC)ccc1OC | 1.42 | -1.66 | 0.431 | 0.579 | -0.467 | 0.0077 | 0.157 | 0.484 | 1.18 | 1.23
CC(=O)NCCCC[C@@H]1NC(=O)[C@@H]2C[C@H](C(=O)NCCCCCC[N+](C)(C)C)[C@H](c3ccc(O)cc3)N2C1=O | 1.11 | 0.825 | 0.943 | -0.504 | -0.901 | -0.15 | 0.0278 | -0.347 | 0.343 | -0.659
CCCCN1CC=CC23O[C@@H]4C=CCOC(=O)[C@@H]4[C@H]2C(=O)N(CCO)[C@@H]3C1=O (stereo not given in full) | -0.718 | 0.407 | -2.32 | -0.483 | 0.856 | -0.119 | 0.0893 | 0.643 | -0.401 | -1.48
[N-]=[N+]=Nc1ccccc1[C@@H]1OC(c2ccc(OCCCO)cc2)=N[C@]1(Cc1ccccc1)C(N)=O | 1.06 | -0.837 | -0.391 | 1.04 | 0.719 | -0.166 | 0.173 | -0.0956 | 0.0305 | 0.209
C=CCC(OC(C)=O)[C@@H]1[C@@H](N(Cc2ccc(-c3ccccc3)cc2)C(=O)c2ccc(-c3ccccc3)cc2)c2cc(OCCCO)ccc2N1C(=O)c1ccc2ccccc2n1 (stereo not given in full) | 0.0942 | -0.0356 | 0.108 | 0.19 | 0.531 | -0.184 | -0.214 | -0.335 | 0.276 | -0.282
CCC[C@@H]1[C@@H](Sc2ccccc2)[C@@H](C(=O)O)[C@H](c2ccc(C)cc2)N1S(=O)(=O)c1ccc(C)cc1 | 1.47 | -1.57 | 0.241 | 1.87 | 0.859 | 0.108 | -0.0866 | -0.0987 | 0.425 | 1.41
O=C1O[C@@H](c2ccccc2)[C@@H](c2ccccc2)N2[C@@H](c3ccc(OCCO)cc3)[C@]3(C(=O)Nc4ccc(C#CCCO)cc43)[C@@H](C(=O)Nc3nc4ccccc4s3)[C@H]12 | 1.36 | -1.36 | 0.364 | 0.84 | 0.338 | 0.0219 | 0.0639 | -0.353 | 0.82 | 0.626
O=C1NC(=O)C2C1C=CC(C(O)c1cccc(O)c1)N2Nc1ccc(Cl)cc1Cl (stereo not given) | -0.429 | -0.591 | -0.715 | 0.741 | 0.675 | -0.104 | -0.212 | -0.237 | -0.369 | 0.369
COc1ccccc1CN1C(=O)c2ccccc2[C@](Cc2ccccc2I)(C(=O)NCCCN(C)C)[C@@H]1c1ccc(CO)cc1 | 1.35 | -3.5 | -0.371 | -0.167 | -0.272 | 0.134 | 0.215 | 1.44 | 0.549 | 0.812
[N-]=[N+]=NCc1ccccc1C[C@]1(C(=O)O)COC(c2ccc(OCCCO)cc2)=N1 | -0.523 | -0.35 | -1.47 | 0.0347 | 1.01 | -0.15 | -0.341 | -0.277 | -1.24 | -0.711
C=CCOC(=O)[C@@H]1[C@H]2C(=O)O[C@H](c3ccccc3)[C@H](c3ccccc3)N2[C@H](c2ccc(OCCOC(=O)[C@H]3C[C@H]4C(=O)NCC(=O)N4[C@H]3c3ccc(O)cc3)cc2)[C@@]12C(=O)Nc1ccc(I)cc12 | 0.222 | -2.09 | 0.606 | 0.342 | -0.103 | -0.0758 | -0.294 | 0.036 | 1.27 | 1.74
Cc1c(-c2ccc(-c3ccc(Cl)c(Cl)c3)o2)nc(-c2ccccc2)c2c1CO[Si]2(C(C)C)C(C)C | 0.296 | -0.403 | -0.487 | -0.179 | -0.0727 | -0.113 | 0.0326 | -0.103 | 0.125 | -0.0982
CC(C)C[C@@H]1NC(=O)[C@@H]2C[C@H](C(=O)O)[C@H](c3ccc(O)cc3)N2C1=O | 0.309 | -0.836 | 0.695 | 1.31 | 0.192 | -0.0512 | 0.0611 | 0.116 | 1.22 | 1.64
CCCCC(=C=CC[C@H](O)c1ccc(OCCO)cc1)C[C@H](O)c1ccccn1 | 1.31 | -0.028 | 0.295 | 0.587 | -0.758 | -0.0758 | -0.0011 | 0.253 | 0.875 | 0.634
COc1ccc([Si](C)(C)[C@H]2[C@H](CCO)O[C@@]3(C(=O)N(Cc4ccccc4)c4ccc(N(C=O)c5ccccc5)cc43)[C@@H]2C)cc1 | 1.21 | -4.6 | 0.274 | 1.1 | 0.444 | -0.0512 | -0.0769 | -0.352 | 0.431 | 0.0701
C=CCOC(=O)[C@H]1[C@@H]2C(=O)O[C@@H](c3ccccc3)[C@@H](c3ccccc3)N2[C@@H](c2ccc(OCCOC(=O)[C@@H]3C[C@@H]4C(=O)N[C@@H](Cc5ccccc5)C(=O)N4[C@@H]3c3ccc(O)cc3)cc2)[C@]12C(=O)Nc1ccccc12 | 1.35 | -1.85 | 0.747 | 1.48 | 0.0137 | -0.124 | -0.232 | 0.281 | 0.409 | 0.948
CN(C)CCCC[C@@H]1NC(=O)[C@H]2C[C@@H](C(=O)O)[C@@H](c3cccc(OCCO)c3)N2C1=O | -0.226 | 4.23 | 0.494 | -0.526 | 0.16 | 0.0495 | 0.0611 | 0.25 | 0.633 | 1.47
CCCC=C(CCC)[C@@H](NS(=O)(=O)c1ccc(Cl)cc1)c1ccccc1 | -0.201 | -0.777 | -1.34 | 0.451 | 0.781 | 0.954 | 0.508 | 1.07 | -1.24 | 0.64
COC(=O)[C@@]1(Cc2ccc(OC)cc2)[C@H]2c3cc(C(=O)N4CCCC4)n(CCc4ccc(OC)c(Br)c4)c3C[C@H]2CN1C(=O)c1ccccc1 | -0.027 | 0.0171 | -0.38 | 2.19 | 0.967 | -0.0519 | 0.865 | 2.37 | 2.06 | -0.123
CN(C)C(=O)[C@@]1(CCS(=O)(=O)c2ccccc2)N=C(c2ccc(OCCCO)cc2)O[C@H]1c1ccccc1N=[N+]=[N-] | 1.43 | -0.235 | 0.258 | -0.038 | -0.0024 | 0.0445 | 0.199 | -0.484 | 1.56 | 0.901
COc1ccc(CC[C@H](O)c2cccc(OCC(=O)OC(C)(C)C)c2)cc1 | 1.38 | -1.12 | 0.461 | 0.829 | -0.271 | 0.0181 | 0.167 | -0.216 | 1.27 | 0.737
C=CCNC(=O)[C@@H]1[C@H]2C(=O)O[C@H](c3ccccc3)[C@H](c3ccccc3)N2[C@H](c2ccccc2OCCO)[C@@]12C(=O)N(C(=O)OCCOC)c1ccc(C#CCCO)cc12 | 1.34 | -1.82 | 0.0333 | 1.66 | 0.428 | -0.006 | 0.131 | -0.305 | 0.87 | 0.274
C=CCOC(=O)[C@H]1[C@@H]2C(=O)O[C@@H](c3ccccc3)[C@@H](c3ccccc3)N2[C@@H](c2ccc(OCCOC(=O)[C@@H]3C[C@@H]4C(=O)N[C@@H](CC(C)C)C(=O)N4[C@@H]3c3ccc(O)cc3)cc2)[C@]12C(=O)Nc1ccc(I)cc12 | 1.37 | -1.16 | 0.835 | 1.81 | 0.303 | 0.0095 | -0.0553 | 0.287 | 1.47 | 0.912
